Experimental data: the supplement of paper PMC9694430
Counter-ions that a name gives are not always drawn.

Tests used:
Experiment in all cases: thermal shift delta Tm vs DMSO control; higher = stronger stabilization (binding)
Conditions in all cases: 12.5 µM; protein concentration 2 µM
LOC_OS01G01410-cb001 = test system: LOC_OS01G01410-cb001
How it was run: (§1)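 Heating from 25°C to 95°C at 0.05°C/s, fluorescence was recorded for 19.5 μl wells of 2 μM E. coli-expressed, purified rice kinase domain in 100 mM potassium phosphate pH 7.5, 150 mM NaCl, 10% glycerol and 5 × SYPRO Orange with compound in DMSO. Boltzmann fits gave melting temperatures for this differential scanning fluorimetry assay. The shift reported is the mean of three replicates against the DMSO-only protein.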

LOC_OS01G02750-cb003 = test system: LOC_OS01G02750-cb003
How it was run: as §1

LOC_OS01G10900-cb004 = test system: LOC_OS01G10900-cb004
How it was run: as §1

LOC_OS01G13800-cb001 = test system: LOC_OS01G13800-cb001
How it was run: as §1

LOC_OS01G14860-cb001 = test system: LOC_OS01G14860-cb001
How it was run: as §1

LOC_OS01G21960-cb002 = test system: LOC_OS01G21960-cb002
How it was run: as §1

LOC_OS01G39600-cb002 = test system: LOC_OS01G39600-cb002
How it was run: as §1

LOC_OS01G48390-cb002 = test system: LOC_OS01G48390-cb002
How it was run: as §1

LOC_OS01G51400-cb002 = test system: LOC_OS01G51400-cb002
How it was run: as §1

LOC_OS01G52050-cb004 = test system: T1, LOC_OS01G52050-cb004
T1 sequence (whole entry): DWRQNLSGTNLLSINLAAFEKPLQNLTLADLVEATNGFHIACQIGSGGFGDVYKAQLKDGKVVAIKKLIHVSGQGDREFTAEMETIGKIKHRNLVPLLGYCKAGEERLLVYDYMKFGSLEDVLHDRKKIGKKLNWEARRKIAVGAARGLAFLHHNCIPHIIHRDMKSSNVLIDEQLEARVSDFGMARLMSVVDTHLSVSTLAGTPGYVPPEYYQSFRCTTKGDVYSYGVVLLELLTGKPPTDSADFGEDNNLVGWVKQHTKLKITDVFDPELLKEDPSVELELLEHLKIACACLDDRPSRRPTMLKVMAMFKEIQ
How it was run: as §1

LOC_OS01G57100-cb003 = test system: LOC_OS01G57100-cb003
How it was run: as §1

LOC_OS01G60330-cb001 = test system: LOC_OS01G60330-cb001
How it was run: as §1

LOC_OS01G60700-cb002 = test system: LOC_OS01G60700-cb002
How it was run: as §1

LOC_OS01G63280-cb003 = test system: LOC_OS01G63280-cb003
How it was run: as §1

LOC_OS01G67340-cb003 = test system: LOC_OS01G67340-cb003
How it was run: as §1

LOC_OS01G70970-cb002 = test system: LOC_OS01G70970-cb002
How it was run: as §1

LOC_OS02G07810-cb001 = test system: LOC_OS02G07810-cb001
How it was run: as §1

LOC_OS02G08530-cb003 = test system: LOC_OS02G08530-cb003
How it was run: as §1

LOC_OS02G14120-cb001 = test system: LOC_OS02G14120-cb001
How it was run: as §1

LOC_OS02G17970-cb001 = test system: LOC_OS02G17970-cb001
How it was run: as §1
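Further: purified Escherichia coli-expressed rice kinase domain construct.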

SMILES	thermal shift delta Tm (LOC_OS01G01410-cb001) [°C]	thermal shift delta Tm (LOC_OS01G02750-cb003) [°C]	thermal shift delta Tm (LOC_OS01G10900-cb004) [°C]	thermal shift delta Tm (LOC_OS01G13800-cb001) [°C]	thermal shift delta Tm (LOC_OS01G14860-cb001) [°C]	thermal shift delta Tm (LOC_OS01G21960-cb002) [°C]	thermal shift delta Tm (LOC_OS01G39600-cb002) [°C]	thermal shift delta Tm (LOC_OS01G48390-cb002) [°C]	thermal shift delta Tm (LOC_OS01G51400-cb002) [°C]	thermal shift delta Tm (LOC_OS01G52050-cb004) [°C]	thermal shift delta Tm (LOC_OS01G57100-cb003) [°C]	thermal shift delta Tm (LOC_OS01G60330-cb001) [°C]	thermal shift delta Tm (LOC_OS01G60700-cb002) [°C]	thermal shift delta Tm (LOC_OS01G63280-cb003) [°C]	thermal shift delta Tm (LOC_OS01G67340-cb003) [°C]	thermal shift delta Tm (LOC_OS01G70970-cb002) [°C]	thermal shift delta Tm (LOC_OS02G07810-cb001) [°C]	thermal shift delta Tm (LOC_OS02G08530-cb003) [°C]	thermal shift delta Tm (LOC_OS02G14120-cb001) [°C]	thermal shift delta Tm (LOC_OS02G17970-cb001) [°C]
NC(=O)c1cnc2[nH]ccc2c1N[C@@H]1[C@@H]2CC3C[C@H]1C[C@@](O)(C3)C2	3.91	3.77	1	0.16	5.61	2.38	5.22	4.09	0.18	4.66	0.13	10.2	1.43	3.87	3.53	6.42	0.39	3	6.44	0.82
C[C@H]1CNCCCN1S(=O)(=O)c1cccc2cncc(F)c12 [Ripasudil (K-115) hydrochloride dihydrate]	0.29	1.34	0.28	1.05	0.24	0.88	0.39	0.68	0.21	0.63	0.7	1.17	1.6	0.79	0.45	0.28	1.1	0.65	1.57	1.75
C=CC(=O)Nc1cccc(Oc2nc(Nc3ccc(N4CCN(C)CC4)cc3)ncc2Cl)c1	4.21	–	3.56	0.23	1.91	1.42	3.8	7.69	1.75	3.38	-0.75	1.82	0.8	0.27	-0.1	3.9	0.94	2.58	8.31	0
Cn1sc(=O)n(Cc2ccccc2)c1=O	-9.79	-0.38	–	0.24	-0.11	1.01	0.5	0.64	0.21	-0.28	3.29	-0.15	2.66	1.02	-1.31	–	2.24	-1.23	-0.52	1.81
CN1CCN(c2ccc(Nc3cc(-c4cccc(-n5ccc6cc(C7CC7)cc(F)c6c5=O)c4CO)cn(C)c3=O)nc2)CC1	0.08	-0.04	0.34	-0.27	0.17	0.86	–	0.24	0.38	0.27	0.99	0.83	1.11	0.24	-0.1	1.04	0.37	1.24	0.2	0.75
Cc1cc(O)c2c(c1)C(=O)c1cccc(O)c1C2=O [Chrysophanic Acid]	-0.01	-3.42	1.45	0.25	0.31	0.83	–	1.12	-0.16	-0.47	5.05	0.02	0.52	–	–	-3.4	0.6	-0.63	-2.71	1.94
